Results from PubChem BioAssay.

Test: JC-1 mitochondrial signal, unstimulated MM1S myeloma – cell-based, JC-1 fluorescence, 24 h, 100 nL compound, profiling panel (AID 1170); also: test concentration not given here
Conditions: MM1S mitochondrial potential, higher = more signal

With `O=C1O[C@H](c2ccccc2)[C@H](c2ccccc2)N2[C@H]1[C@@H](C(=O)NC[C@H](O)c1ccccc1)[C@]1(C(=O)Nc3ccc(C#CC4=CCCCC4)cc31)[C@H]2c1ccc(O)cc1` as the compound, how does the z-score read?
Its z-score is -0.544.

Which z-score does the source give for `COc1ccc([Si](C)(C)[C@@H]2[C@@H](CCO)O[C@]3(C(=O)N(Cc4ccccc4)c4ccc(N(C=O)c5ccccc5)cc43)[C@H]2C)cc1` here?
The z-score was -1.56.

For `COc1cc(NN2C(C(O)c3ccccc3)C=CC3C(=O)N(c4ccccc4)C(=O)C32)cc(OC)c1OC` (stereo not drawn), which z-score is on record?
The z-score was -1.41.

With `CN(C)CCCCNC(=O)[C@@H]1C[C@@H]2C(=O)N[C@@H](CCCCN)C(=O)N2[C@@H]1c1cccc(OCCO)c1` as the compound, how does the z-score read?
Its z-score is -0.0289.

With `COc1c(C)cc(-c2cc3c(c(-c4ccccc4)n2)[Si](C(C)C)(C(C)C)O[C@H]3c2ccccc2)cc1C` as the compound, how does the z-score read?
Its z-score is -0.198.

For `[N-]=[N+]=NCc1ccccc1C[C@]1(C(=O)NCc2ccccc2)COC(c2ccc(OCCCO)cc2)=N1`, which z-score is on record?
Its z-score is -2.3.

For `C=CCOC(=O)[C@@H]1[C@H]2C(=O)O[C@H](c3ccccc3)[C@H](c3ccccc3)N2[C@H](c2ccc(OCCOC(=O)[C@H]3C[C@H]4C(=O)N[C@@H](CCCC[N+](C)(C)C)C(=O)N4[C@H]3c3cccc(OCCO)c3)cc2)[C@@]12C(=O)Nc1ccc(I)cc12`, which z-score is on record?
Its z-score is -1.24.

With `O=C1OCC=C[C@H]2OC34C=CCN(c5ccc(Cl)cc5)C(=O)[C@H]3N(CCCO)C(=O)[C@@H]4[C@@H]12` (stereo partly drawn) as the compound, how does the z-score read?
The z-score was 0.856.

With `O=c1cccc(-c2ccccc2)o1` as the compound, how does the z-score read?
The z-score was -0.435.

For `C=C(COC)C(=O)CC[C@H](OC(=O)c1cccnc1)c1ccccc1OCCO`, which z-score is on record?
The z-score was -2.25.

With `CCCCCN1CC=CC23O[C@@H]4C=CCCOC(=O)C4[C@H]2C(=O)N(CCCO)[C@@H]3C1=O` (stereo partly drawn) as the compound, how does the z-score read?
Its z-score is 0.00824.

Which z-score does the source give for `CCN(CC)c1ccc(N2CC=CC34O[C@@H]5C=CCOC(=O)[C@@H]5[C@H]3C(=O)N(CCCCCO)[C@@H]4C2=O)cc1` (stereo partly drawn) here?
Its z-score is 1.65.

Which z-score does the source give for `C#C[C@H]1Oc2ccccc2S(=O)(=O)N2CCC[C@@H]12` here?
The z-score was -0.116.

With `O=C1C2C=CC(C(O)c3ccc(B(O)O)cc3)N(Nc3ccc([N+](=O)[O-])cc3)C2C(=O)N1c1ccccc1` (stereo not drawn) as the compound, how does the z-score read?
Its z-score is -1.22.

For `O=C1OCCC/C=C\[C@H]2OC34C=CCN(CCN5CCOCC5)C(=O)[C@H]3N(CCO)C(=O)[C@@H]4C12` (stereo partly drawn), which z-score is on record?
Its z-score is 0.533.

Which z-score does the source give for `CC(=O)n1cc(C(O)C2C=CC3C(=O)N(c4ccccc4)C(=O)C3N2Nc2ccc(C#N)cc2)c2ccccc21` (stereo not drawn) here?
Its z-score is -0.488.

For `COc1ccc(C(=O)Nc2cccc(CN3C(=O)[C@@]4(O[C@@H](CCn5cc([C@H](O)c6ccccc6)nn5)[C@H]([Si](C)(C)c5ccc(OC)cc5)[C@H]4C)c4ccccc43)c2)cc1`, which z-score is on record?
The z-score was -2.24.

Which z-score does the source give for `COC(=O)[C@@]1(Cc2ccc(F)cc2)[C@H]2c3cc(C(=O)N4CCCC4)n(CCc4ccc(OC)c(Br)c4)c3C[C@H]2CN1C(=O)c1ccccc1` here?
Its z-score is -2.09.

With `CC(C)N1C(=O)c2ccccc2[C@](C)(C(=O)NC2CC2)[C@@H]1c1ccc(CO)cc1` as the compound, how does the z-score read?
Its z-score is -0.847.

Which z-score does the source give for `CCCNC(=O)[C@@]1(C)c2ccccc2C(=O)N(Cc2ccc(OC(F)(F)F)cc2)[C@H]1c1ccc(CO)cc1` here?
Its z-score is -0.949.

For `C=CCC(OC(C)=O)[C@@H]1[C@@H](N(Cc2ccc(-c3cccc(C(F)(F)F)c3)o2)C(=O)Cc2ccc(OC)cc2)c2cc(OCCCO)ccc2N1C(=O)Cc1ccc(OC)cc1` (stereo partly drawn), which z-score is on record?
The z-score was -0.757.

With `COC(=O)[C@@]1(Cc2ccccc2)[C@H]2c3cc(C(=O)N(C)C)n(Cc4cc(F)c(F)c(F)c4)c3C[C@H]2CN1C(=O)c1ccccc1` as the compound, how does the z-score read?
The z-score was -0.951.

Which z-score does the source give for `C=C(C)[C@@H]1CC=C(C(O)C2C=CC3C(=O)N(Cc4ccccc4)C(=O)C3N2n2cnnc2)CC1` (stereo partly drawn) here?
The z-score was -2.13.
